About 83,000 compounds went through this panel and 20% of them were active in at least one assay; those are over-represented in the sample as a whole.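 Growth was measured after 48 h exposure to one concentration of compound in 96-well plates. Values under 10 count as active.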 Unmarked numbers belong to inactive results. Activity calls are given as the source filed them.
Tested on: MOLT-4 leukemia
Assay: NCI-60 one-dose screen, 48 h (100 = growth as untreated, 0 = no growth, -100 = all killed)
Conditions: 10 µM
Procedure: Growth inhibition of the MOLT-4 human tumor cell line is measured as a screen for anti-cancer activity. Cells are grown in 96 well plates and exposed to the test compound for 48 hours. Compounds are tested at a single concentration, which is 10^-5 M for most compounds. The reported endpoint is percent growth (GI% or GIPRCNT), where numbers from 0 - 100% represent growth inhibition, and numbers from -100% - 0 represent cell death. For example, a value of 40 represents 60% growth inhibition. A value of 0 means no net growth occurred over the course of the experiment. A value of -40 indicates 40% of cells at the beginning of the experiment died by the end of the experiment. A value of -100 means all cells are dead at the end of the experiment.
NCI-60 Human Tumor Cell Lines Screen was performed using the standard one-dose NCI protocol, which is described in more detail at https://dtp.cancer.gov/discovery_development/nci-60/default.htm.
Compounds with GIPRCNT values below 10 were considered active. Activity score was based on GIPRCNT using the following formula: […]
Score is 0 for GIPRCNT values of 100 or above, 50 for GIPRCNT values of 0, and 100 for GIPRCNT values of -100.

Structure (SMILES) | growth
O=C(CSc1nnc(-c2c[nH]c3ccccc23)n1-c1ccccc1)Nc1ccc(C(=O)/C=C/c2cccc([N+](=O)[O-])c2)cc1 | 78%
COc1cnc2c(c1)C(=O)c1c-2n(CCCNC(C)C)c(=O)c2cc(OC)c(OC)cc12 | 16.5%
O=C(c1ccc(Cl)cc1)C1[C@H](c2ccccc2Br)[C@@H](c2ccccc2)NC12C(=O)Nc1ccc(Br)cc12 (stereo not given in full) | -9.97% (active)
COc1ccc(/C=C/C(=O)c2ccc(S(=O)(=O)NCCNc3nc(Nc4ccc(F)cc4)nc(N(C)C)n3)cc2)cc1 | 9.26% (active)
COc1cc2c(c(OC)c1OC)C(=O)CC(c1cccc(NC(=O)c3cccc(N)c3)c1)O2 (stereo not given) | 43.1%
O=C(CSc1nnc(-c2c[nH]c3ccccc23)n1-c1ccccc1)Nc1ccc(C(=O)/C=C/c2ccc(Cl)cc2)cc1 | 58.8%
CNCc1cccc2c1OCCCCCC[C@@](C)(O)CC1(CC1)S(=O)(=O)c1ccc(cc1)-c1cnc(N)c(n1)C(=O)N2 | -44.5% (active)
COc1cccc(-c2ccnc(/N=C(\N)Nc3ccc(S(=O)(=O)Nc4nc(C)cc(C)n4)cc3)n2)c1 | 101%
COc1cc(NC(=O)c2cc(-c3ccc(F)cc3F)ccc2O)cc(OC)c1OC | 10.6%
C=CCn1c(SCC(=O)Nc2ccc(C(=O)/C=C/c3ccccc3)cc2)nnc1-c1c[nH]c2ccccc12 | 33.2%
C/C(=N\N=C\c1ccc(Cl)c([N+](=O)[O-])c1)c1ccc2c(c1)Nc1ccccc1S2 | 40.3%
CONC[C@]1(C)C=C2C(=O)[C@](C)(O)C3(CC3)C(C)=C2[C@H]1O | -13.9% (active)
N#Cc1c(NC(=O)c2ccc(C(F)(F)F)c(Cl)c2)sc2c1CCC(=O)C2 | -6.19% (active)
CC(=O)Nc1ccc(-n2cnc3cc(-c4ccc(O)cc4)ccc32)cc1F | -0.0266% (active)
CN(CCO)c1oc(-c2ccccc2)nc1[P+](c1ccccc1)(c1ccccc1)c1ccccc1 | 13.4%
NS(=O)(=O)c1ccc(N=Nc2c(O)n(CC(=O)Nc3ccccc3Br)c3ccccc23)cc1 | 41.4%
COc1ccc(C(=O)Nc2sc3c(c2C#N)CCC(=O)C3)cc1C(F)(F)F | 3.42% (active)
COc1cc2c3c(n(CCCn4ccnc4)c(=O)c2cc1OC)-c1nc2c(cc1C3=O)OCO2 | 20.9%
NC1=NC(c2ccccc2Cl)N=C(Nc2nn[nH]n2)N1 (stereo not given) | 124%
O=C(CSc1nnc(-c2c[nH]c3ccccc23)n1-c1ccccc1)c1ccc(Cl)cc1 | 104%

Structure (SMILES) | growth
O=c1[nH]c2ccc(Cl)cc2cc1CSc1ccc(Nc2nccc(-c3ccc4ccccc4c3)n2)cc1 | 80.5%
Cc1noc2c(Cc3ccc([N+](=O)[O-])cc3)nn(CC(=O)N/N=C/c3ccc(Cl)cc3)c(=O)c12 | 97.8%
Cc1ccc2nc(COc3ccc(C(=O)NNC(=S)NC(=O)c4ccccc4)cc3)[nH]c2c1 | 52.6%
CC1(C)[C@@H](NCO)CC[C@]2(C)[C@H]3C(=O)C=C4[C@@H]5C[C@](C)(CO)CC[C@]5(C)CC[C@@]4(C)[C@]3(C)CC[C@@H]12 | 16.5%
O=C(NO)c1ccc(CN2CCN(c3nc(-c4ccccc4)c4ccccc4n3)CC2)cc1 | 22.9%
CCCn1c(=O)c2[nH]c(-c3ccc(OCc4nc5ccc(C#N)cc5[nH]4)cc3)nc2n(CCC)c1=O | 75.6%
Cc1ccc(-c2nc(Nc3ccccc3C(=O)O)c3ccccc3n2)cc1 | 10.9%
O=c1[nH]c2ccc(Cl)cc2cc1CSc1ccc(Nc2nccc(-c3ccc(Cl)cc3)n2)cc1 | 46.4%
Cc1nc2c(cnn2-c2ccccc2)c(=O)n1-c1ccc(NC(=O)c2ccc(F)cc2)cc1 | 5.38% (active)
CC(=O)Nc1ccc(-c2cn(-c3cccc(C(=O)Nc4ccc(F)c(C(F)(F)F)c4)c3)nn2)cn1 | 36.9%
COc1ccc(-c2cc(C(=O)N=Nc3c(O)[nH]c4ccc(Br)cc34)c3ccccc3n2)cc1 | 4.15% (active)
COc1cccc(COc2ccc(/C=C3\Oc4cc(O)ccc4C3=O)cc2)c1 | 52.1%
Cc1cc2nc3c4ccccc4n(CCO)c3nc2cc1C | 78.4%
COC(=O)c1c(C(=O)OC)c2n(c1C)[C@@H]([C@@H](C)[C@H]1CC[C@H]3[C@@H]4CCC5=CC(=O)CC[C@]5(C)[C@H]4CC[C@]13C)SC2 | 2.64% (active)
O=C(Nc1ccc(Cl)c(C(F)(F)F)c1)c1cncc(C#Cc2cnc3ccc(N4CCOCC4)nn23)c1 | 0.617% (active)
O=C1Nc2cc(Cl)ccc2/C1=C/c1cccc(OCc2ccccc2)c1 | 5.59% (active)
COc1ccc(CCN2C(=O)/C(=C/c3csc(C#N)n3)SC2=S)cc1OC | -10.7% (active)
COc1ccc(NC(=O)CSc2nnc(-c3ccc4nc(-c5ccc(Cl)cc5)[nH]c4c3)o2)cc1 | 30.4%
CO[C@H]1CSS[C@@H]1Cn1nc(-c2ccc(Oc3ccccc3)cc2)c2c(N)ncnc21 | -20.6% (active)
O=C(CSc1nnc(-c2c[nH]c3ccccc23)n1-c1ccccc1)c1ccc(Br)cc1 | 92.2%
